Experimental data as given in PubChem BioAssay AID504850 (National Center for Advancing Translational Sciences (NCATS), 2011).
In all, about 2,300 compounds went through this assay and about 1,200 (52%) were called active. Another 34% or so got no clear call; they are omitted. Calls follow the shape of the dose curve; as a rule, active = well fitted inhibition curve with a large enough effect; inconclusive = small, poorly fitted or top-dose-only effect, or effect the other way; inactive = no such curve, though single readings can be large or run the other way. The set was probably picked from earlier hits. Some of the results follow.

experiment: Confirmation screen for delayed death inhibitors of the malarial parasite plastid, 48 hour incubation; also: nearly all actives have a fitted effect of over 65% in size; details: P. falciparum-infected erythrocytes, luciferase growth; series mostly up to 28.7 µM
Description: The goal of this screen is to discover new antimalarial compounds that act by inhibiting the development of the apicoplast in the malarial parasite Plasmodium falciparum. The biochemical processes that make this organelle essential for erythrocytic stage parasites are not well understood. However, antibiotics, such as azithromycin and tetracycline, which target the apicoplast translational machinery, have a potent antimalarial effect. […] We have developed a cell-based assay that measures parasite growth based on the expression of an integrated copy of a firefly luciferase reporter. To detect small molecules that cause this "delayed death phenotype, erythrocytes infected with the luciferase-expressing parasites were incubated with compounds for either one or two generations, corresponding to 48 and 96 hours, respectively. Compounds that inhibit parasite growth in the second generation, but not the first, should be enriched in antimalarials that target the apicoplast. Growth inhibition is detected by a decrease in luciferase activity. MLPCN Grant: R21 NS059500 Assay Provider: David Fidock and Eric Ekland, Columbia University Keywords: NIH Roadmap, MLPCN, MLI, MLSMR, qHTS, NCGC, qHTS, malaria, luciferase, viability
Four microliters of culture medium (RPMI 1640 with 0.5% w/v Albumax (GIBCO), 24 mM sodium bicarbonate and 10 ug/mL gentamycin) were dispensed by a Multi-drop Combi into white solid 1536-well plates (Grenier) and 23 nL compound was added by a pin tool. Four microliters of infected erythrocytes (2% hematocrit, 0.1% parasitemia final concentration) in culture medium were dispensed and the plates incubated for 48 hours at 37 C in 5% CO2. Two microliters of luciferase detection reagent was added and luminescence was detected by a ViewLux (PerkinElmer) reader.
Potency is read from the fitted curve at half-maximal effect.

Row | Compound | Potency
1 | CCOc1ccc(NC(=O)CC2C(=O)N(c3ccccc3)C(=O)N2CCOC)cc1 (stereo not given) | inactive
2 | CC1(C)CC(=O)c2sc(NC(=O)CCS(=O)(=O)c3ccccc3)nc2C1 | inactive
3 | CC(C)(C)C(=O)/C(=C\c1cccc([N+](=O)[O-])c1)n1cncn1 | 14.1 µM (active)
4 | O=C1NC(=S)S/C1=C\C=C\c1ccc([N+](=O)[O-])o1 | 1.78 µM (active)
5 | CC(C)N1CCC(N2CCN(Cc3ccc(-c4ccc(Cl)cc4)o3)CC2CCO)CC1 (stereo not given) | 6.31 µM (active)
6 | COc1ccc(-c2cc(C(=O)Nc3cc(C)n(Cc4ccc(Cl)cc4)n3)no2)cc1OC | 0.355 µM (active)
7 | O=C(Nc1cc(Cl)ccc1N1CCCC1)C1=NN(c2ccccc2)C(=O)CC1 | 14.1 µM (active)
8 | Cc1cc(Br)ccc1NC(=O)CNC(=O)Cn1ncc(Cl)c(Cl)c1=O | 12.6 µM (active)
9 | Cc1ccc(S(=O)(=O)Nc2cccc3cccnc23)c([N+](=O)[O-])c1 | 5.01 µM (active)
10 | CCn1nc(C)c(NC(=O)CC23CC4CC(CC(C4)C2)C3)c1C | inactive
11 | COc1cc(OC)c(OC)cc1CN1CCN(C(=O)c2cccc3ccccc23)CC1 | 12.6 µM (active)
12 | O=c1cc(CSc2nc(NCc3ccccc3)c3ccccc3n2)nc2ccc(Cl)cn12 | 5.01 µM (active)
13 | Cc1ccccc1C(=O)N1CCN(c2ccc(NC(=O)c3ccc([N+](=O)[O-])o3)cc2)CC1 | 10 µM (active)
14 | Cc1cccc(-n2c(C)cc(/C=N\NC(=O)c3cccs3)c2C)c1 | 11.2 µM (active)
15 | NC(=O)COc1ccc(C(=O)/C=C2/C(=O)Nc3ccccc32)cc1 | inactive
16 | COc1ccccc1-c1cc(C(=O)N/N=C/c2cccs2)c2ccccc2n1 | 5.62 µM (active)
17 | CCc1ccc(/C=N/n2c(C)cc(C)c(C#N)c2=O)cc1 | 6.31 µM (active)
18 | COc1ccc(CNS(=O)(=O)c2ccc3c(c2)N(C(C)=O)CC(C)S3)cc1 (stereo not given) | 12.6 µM (active)
19 | COc1cc(OC)cc(C(=O)Nc2ccc3c(c2)CCCN3C(=O)c2cccs2)c1 | 12.6 µM (active)
20 | COc1cccc2sc(Nc3nnc(-c4ccccc4Cl)o3)nc12 | 12.6 µM (active)

Row | Compound | Potency
21 | CC1CCN(c2ccc3nnc(CCC(=O)N4CCN(c5ccccc5F)CC4)n3n2)CC1 | 10 µM (active)
22 | COc1cccc(C2=CC(=O)C[C@H](c3ccc(F)cc3)C2)c1OC | inactive
23 | Cc1nn(C(C)C(=O)NCCC2=CCCCC2)c(=O)c2nn(-c3ccccc3)c(C)c12 (stereo not given) | 12.6 µM (active)
24 | CCn1c2ccccc2c2c3ncc4cccn4c3ccc21 | 14.1 µM (active)
25 | O=S1(=O)Nc2c(ccc3cccnc23)-c2ccccc21 | 1.78 µM (active)
26 | CCOC(=O)CSc1nnc(CNc2nc(-c3ccccc3)cs2)n1C | 8.91 µM (active)
27 | COc1ccccc1CCNC(=O)CCn1nc(C)c2c(C)n(-c3ccccc3)nc2c1=O | 14.1 µM (active)
28 | O=S1(=O)C=C(Sc2nnc(-c3ccccc3)o2)c2ccccc21 | 12.6 µM (active)
29 | COc1cccc(NC(=O)CSc2nc3n[nH]c(C)c3c(=N)n2-c2cccc(OC)c2)c1 | 7.94 µM (active)
30 | CCCCCCCCC[n+]1cccc2c3ccccc3ccc21 | 0.398 µM (active)
31 | CO[C@H]1OC2O[C@@]3(C)CC[C@H]4[C@H](C)CC[C@@H]([C@H]1C)[C@@]24OO3 (stereo not given in full) | 0.0708 µM (active)
32 | Oc1cccc2ccc(/C=C/c3ccccc3Br)nc12 | 2.82 µM (active)
33 | COc1ccc(C)cc1S(=O)(=O)N1CCN(S(=O)(=O)c2cc(C(=O)O)ccc2C)CC1 | 11.2 µM (active)
34 | Cc1nn(-c2ccccc2)c(N2CCCC2)c1/C=N/NC(=S)Nc1ccccc1F | 12.6 µM (active)
35 | N=c1c2c(n(Cc3ccc(Cl)c(Cl)c3)c3c1CCC3)CCCC2 | 0.355 µM (active)
36 | O=[N+]([O-])/C=C\c1ccc(N2CCCC2)c(F)c1 | inactive
37 | Cc1cccc(N2CCN(S(=O)(=O)c3ccc4c(c3)NC(=O)CO4)CC2)c1C | 15.8 µM (active)
38 | O=C(Cc1cccc2ccccc12)Nc1ccccc1C(=O)O | inactive
39 | Cc1onc(-c2c(Cl)cccc2Cl)c1C(=O)N=C(N)N1CC(C)OC(C)C1 (stereo not given) | 11.2 µM (active)
40 | O=S(=O)(c1ccc(OCc2ccc(Br)cc2)cc1)N1CCOCC1 | 11.2 µM (active)

Row | Compound | Potency
41 | CCC(C)[C@@H](NC(=O)OC(C)(C)C)c1nnc(S(=O)(=O)Cc2cccc(C)c2)o1 (stereo not given in full) | 14.1 µM (active)
42 | CC1CCN(C(=O)C2CCCN(c3ncnc4c3nc3n4CCCCC3)C2)CC1 (stereo not given) | 14.1 µM (active)
43 | COc1ccccc1NC(=O)Cn1cnc2sc(C(=O)Nc3ccc(OC)c(OC)c3)c(C)c2c1=O | 12.6 µM (active)
44 | Nc1nc(C2CC2)c(Sc2sc(N)nc2C2CC2)s1 | inactive
45 | CN(Cc1ccc(Cl)c(Cl)c1)C(=O)C1=CC=CN2CCS(=O)(=O)N=C12 | 7.94 µM (active)
46 | COC(=O)[C@@H]1C[C@]2(OC(=O)c3ccccc3)C=CC(=O)C[C@@H]2N1C(=O)OCc1ccccc1 | 14.1 µM (active)
47 | CCN(CC)CCC[C@H](C)Nc1ccnc2cc(Cl)ccc12 | 0.501 µM (active)
48 | Cc1ncc(CO)c(/C=N/NC(=S)Nc2ccc(F)cc2)c1O | 12.6 µM (active)
49 | COc1cccc(NC(=O)[C@H](Cc2c[nH]c3ccccc23)NC(=O)[C@@H]2Cc3ccccc3CN2)c1 | 14.1 µM (active)
50 | Cc1ccc(NC(=O)C(=Cc2ccc(C(=O)O)cc2)C(=O)Nc2ccc(C)cc2C)c(C)c1 | 10 µM (active)
51 | CSc1ccc(C2c3[nH]c4ccccc4c3CCN2C(=O)c2ccnn2C)cc1 (stereo not given) | 7.08 µM (active)
52 | COc1ccccc1CNC(=O)c1ccc2c(=O)n3c(nc2c1)CCCCC3 | 11.2 µM (active)
53 | Cc1nc([N+](=O)[O-])c(Br)n1CC(=O)c1ccc(F)cc1 | 12.6 µM (active)
54 | Cc1nn(-c2ccccc2)c(C)c1/C=N/n1c(-c2ccccc2Br)n[nH]c1=S | 14.1 µM (active)
55 | Cc1cc(C(=O)NC2CCCc3c2cnn3-c2cccc(C)c2C)no1 (stereo not given) | inactive
56 | COc1ccc(-c2nc3c(c(=O)c4ccccc4n3C)c(=O)n2Cc2ccccc2)cc1 | 10 µM (active)
57 | O=C(O)CCc1ccc(-c2ccccc2)n1-c1ccc(C(=O)O)cc1 | inactive
58 | CC(C)CC1c2[nH]c3ccccc3c2CCN1CCCn1cccn1 (stereo not given) | 12.6 µM (active)
59 | Cc1ccc(SCC(=O)Nc2ccccc2C(=O)O)cc1 | inactive
60 | CCc1ccccc1Nc1nc(N)nc(COC(=O)CCNS(=O)(=O)c2ccccc2)n1 | 12.6 µM (active)
